Records with an inconclusive call do not appear. Calls of active or inactive are those of the source. Calls follow the shape of the dose curve; as a rule, active = well fitted curve in either direction with a large enough effect (not every such curve was filed as active); inconclusive = small, poorly fitted or top-dose-only effect, or another doubt; inactive = flat fitted curve, though single readings scatter.
% is scaled to controls: 0 for no effect and ±100 for the full control effect.

This experiment in a line: Stat Signaling Pathway (AID 446).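 Also: ME-180 cervical cancer cells given 40 pM IL-6 alongside compound; SIE-controlled beta-lactamase reporter measured as 460/530 nm FRET emission ratio.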 As to conditions: ME-180 (cervical carcinoma) SIE beta-lactamase reporter, IL-6 stimulated, 5 h; series mostly up to 17.2 µM; activity, negative = inhibition: at the top concentration. The method in brief:
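Overnight-plated ME-180 cells bearing a STAT Inducible Element beta-lactamase reporter; 5 h co-exposure to compound and 40 pM IL-6; values normalized to 300 pM IL-6 and 125 nM JAK inhibitor controls.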
On to `CS(=O)(=O)N1CCC2(CCCN(Cc3ccncc3)C2)CC1`, for which the “activity, negative = inhibition” value is -1.93% [at 7.69 µM] (inactive).

`c1ccc(CN2CC[C@@]3(CCCNC3)C2)cc1`: the “activity, negative = inhibition” value was -3.92% [at 7.69 µM] (inactive).

As to `c1cc(CN2CC3(CCNCC3)C2)ccn1`, the “activity, negative = inhibition” value is -1.53% [at 7.69 µM] (inactive). On to `c1csc(CN2CC[C@@]3(CCCNC3)C2)n1`, for which the “activity, negative = inhibition” value is 1.21% [at 7.69 µM] (inactive). To `COC(=O)N1CCC2(CCCN(C)C2)CC1` belongs -2.88% [at 7.69 µM] (inactive); to `c1ccc(CN2CCC3(CCNCC3)CC2)cc1`, -0.0973% [at 7.69 µM] (inactive).

`CN1CC[C@@]2(CCCN(C(=O)c3ccncc3)C2)C1`: the “activity, negative = inhibition” value is -5.99% [at 7.69 µM] (inactive). As to `c1cnc(N2CCCC3(CCNCC3)C2)nc1`, the “activity, negative = inhibition” value was -8.67% [at 7.69 µM] (inactive). Next, `Clc1ccccc1-c1cncnc1NCCc1cnc[nH]1`: 1.48% [at 7.69 µM] (inactive). Next, `CN1CC[C@@]2(CCCN(C(=O)Oc3ccccc3)C2)C1`: 4.34% [at 7.69 µM] (inactive); `O=C(Nc1ccccc1)N1CC[C@@]2(CCCN(C(=O)Oc3ccccc3)C2)C1`: -1.06% [at 7.69 µM] (inactive); `CC(C)NC(=O)N1CC[C@@]2(CCCNC2)C1`: -2.32% [at 7.69 µM] (inactive).

Regarding `c1ccc(N2CC3(CCNCC3)C2)nc1`, the “activity, negative = inhibition” value is 13.2% [at 7.69 µM] (inactive). Turning to `CC(C)NC(=O)N1CCC2(CC1)CCN(C(=O)Oc1ccccc1)CC2`, the “activity, negative = inhibition” value was -5.56% [at 7.69 µM] (inactive). For `CC(C)NC(=O)N1CCCC2(CCN(C(=O)Oc3ccccc3)CC2)C1`, the “activity, negative = inhibition” value was -23.9% [at 7.69 µM] (inactive). As for `CN1CCCC2(CCN(C(=O)Oc3ccccc3)CC2)C1`, the “activity, negative = inhibition” value is 4.73% [at 7.69 µM] (inactive).

`O=C(c1ccco1)N1CCC[C@@]2(CCN(Cc3ccncc3)C2)C1`: the “activity, negative = inhibition” value is -2.66% [at 7.69 µM] (inactive). On to `O=C(Nc1ccccc1)N1CC2(CCN(C(=O)Oc3ccccc3)CC2)C1`, for which the “activity, negative = inhibition” value is -11.5% [at 7.69 µM] (inactive). To `CC(C)CN1CC[C@@]2(CCCN(C(=O)c3ccncc3)C2)C1` belongs -5.13% [at 7.69 µM] (inactive); to `CC(C)CN1CC2(CCN(C(=O)Oc3ccccc3)CC2)C1`, -3.61% [at 7.69 µM] (inactive); to `O=C(Oc1ccccc1)N1CCC2(CCCN(Cc3ccccc3)C2)CC1`, -2.42% [at 7.69 µM] (inactive).

(Values after PubChem BioAssay (NCATS).)
